Measured values taken from the supplement of paper PMC11732987, “Enantioselective OTUD7B fragment discovery through chemoproteomics screening and high-throughput optimisation” (Communications Chemistry, 2025).

Legend:
Test in all cases: log2 ratio of Biotin-Ahx-Ub-VS probe labelling (fragment/DMSO); higher = less target engagement (more negative = stronger competition), active = hit call of the paper (q ≤ 0.05, log2 ratio ≤ -1)
Settings in all cases: compound concentration: 200 uM; treatment time: 3 h
OTUD6B = molecular target: T1, OTUD6B (UniProt Q8N6M0)
T1 sequence (whole entry): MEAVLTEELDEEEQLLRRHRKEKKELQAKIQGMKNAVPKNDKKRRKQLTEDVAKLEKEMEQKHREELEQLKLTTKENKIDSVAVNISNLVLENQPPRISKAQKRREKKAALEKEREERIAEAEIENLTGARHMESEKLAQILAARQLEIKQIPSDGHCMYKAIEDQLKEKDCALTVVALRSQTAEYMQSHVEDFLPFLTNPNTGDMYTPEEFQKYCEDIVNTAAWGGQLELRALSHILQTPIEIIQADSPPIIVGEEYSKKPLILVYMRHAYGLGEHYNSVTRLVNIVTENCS
Method in brief: (§1)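 Average log2 ratios of fragment over vehicle were obtained by unpaired t-test from global-median-normalised Spectronaut label-free quantities. Proteins with ≥2 unique peptides were included. HEK293T lysate (495 µg per sample) was treated in triplicate with fragment at 200 µM or vehicle for 3 h, then with Biotin-Ahx-Ub-VS at 0.5 µM final for 1 h, and labelled DUBs were NeutrAvidin-enriched and run by diaPASEF LC-MS/MS.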

OTUD7B = molecular target: T2, OTUD7B (UniProt Q6GQQ9)
T2 sequence (whole entry): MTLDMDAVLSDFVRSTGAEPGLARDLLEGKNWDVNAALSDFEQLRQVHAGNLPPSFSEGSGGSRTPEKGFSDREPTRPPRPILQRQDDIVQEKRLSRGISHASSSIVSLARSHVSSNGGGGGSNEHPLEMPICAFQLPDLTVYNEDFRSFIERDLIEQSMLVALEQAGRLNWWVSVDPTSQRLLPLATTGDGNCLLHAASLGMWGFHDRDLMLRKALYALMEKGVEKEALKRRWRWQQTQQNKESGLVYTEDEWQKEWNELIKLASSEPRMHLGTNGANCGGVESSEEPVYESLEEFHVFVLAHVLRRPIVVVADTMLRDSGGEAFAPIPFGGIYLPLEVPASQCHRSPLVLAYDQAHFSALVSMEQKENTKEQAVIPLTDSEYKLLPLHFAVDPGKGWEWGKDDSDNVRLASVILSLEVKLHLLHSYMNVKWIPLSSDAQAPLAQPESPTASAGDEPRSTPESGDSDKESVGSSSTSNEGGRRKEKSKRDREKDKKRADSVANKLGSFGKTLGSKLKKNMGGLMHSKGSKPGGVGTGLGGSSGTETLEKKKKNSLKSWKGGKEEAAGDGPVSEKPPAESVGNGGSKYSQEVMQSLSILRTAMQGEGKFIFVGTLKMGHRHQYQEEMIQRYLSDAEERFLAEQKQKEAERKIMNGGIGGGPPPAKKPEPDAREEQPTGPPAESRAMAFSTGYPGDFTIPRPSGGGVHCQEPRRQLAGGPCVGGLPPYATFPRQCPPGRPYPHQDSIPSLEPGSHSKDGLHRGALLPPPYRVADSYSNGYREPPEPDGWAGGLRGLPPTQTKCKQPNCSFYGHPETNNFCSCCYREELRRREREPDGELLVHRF
Method in brief: as §1

PRPF8 = PRPF8 (UniProt Q6P2Q9)
Method in brief: as §1

PSMD7 = molecular target: T3, PSMD7 (UniProt P51665)
T3 sequence (whole entry): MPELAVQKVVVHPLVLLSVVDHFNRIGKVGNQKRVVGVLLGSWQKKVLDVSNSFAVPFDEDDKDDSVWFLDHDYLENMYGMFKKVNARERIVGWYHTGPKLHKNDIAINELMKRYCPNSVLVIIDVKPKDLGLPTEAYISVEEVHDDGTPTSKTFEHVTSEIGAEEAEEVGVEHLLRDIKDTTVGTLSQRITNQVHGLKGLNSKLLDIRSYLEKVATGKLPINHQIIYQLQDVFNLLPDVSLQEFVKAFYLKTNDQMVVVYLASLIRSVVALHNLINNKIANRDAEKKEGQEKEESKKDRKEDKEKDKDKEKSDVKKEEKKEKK
Method in brief: as §1

UCHL1 = UCHL1 (UniProt P09936)
UCHL1, sequence (P09936 whole entry, looked up): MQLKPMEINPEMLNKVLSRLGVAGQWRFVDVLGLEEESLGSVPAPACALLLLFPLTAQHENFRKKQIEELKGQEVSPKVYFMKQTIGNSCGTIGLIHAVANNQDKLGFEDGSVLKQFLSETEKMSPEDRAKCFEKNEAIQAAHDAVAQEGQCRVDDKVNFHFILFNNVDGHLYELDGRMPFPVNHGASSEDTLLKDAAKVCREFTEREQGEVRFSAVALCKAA
Method in brief: as §1

UCHL3 = molecular target: T4, UCHL3 (UniProt P15374)
T4 sequence (whole entry): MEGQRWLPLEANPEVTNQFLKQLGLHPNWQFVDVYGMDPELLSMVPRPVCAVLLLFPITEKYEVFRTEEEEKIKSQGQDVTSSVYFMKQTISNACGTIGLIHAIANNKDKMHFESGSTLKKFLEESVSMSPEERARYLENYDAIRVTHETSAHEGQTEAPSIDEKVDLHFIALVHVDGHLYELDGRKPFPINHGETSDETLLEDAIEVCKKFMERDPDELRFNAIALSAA
Method in brief: as §1

UCHL5 = molecular target: T5, UCHL5 (UniProt Q9Y5K5)
T5 sequence (whole entry): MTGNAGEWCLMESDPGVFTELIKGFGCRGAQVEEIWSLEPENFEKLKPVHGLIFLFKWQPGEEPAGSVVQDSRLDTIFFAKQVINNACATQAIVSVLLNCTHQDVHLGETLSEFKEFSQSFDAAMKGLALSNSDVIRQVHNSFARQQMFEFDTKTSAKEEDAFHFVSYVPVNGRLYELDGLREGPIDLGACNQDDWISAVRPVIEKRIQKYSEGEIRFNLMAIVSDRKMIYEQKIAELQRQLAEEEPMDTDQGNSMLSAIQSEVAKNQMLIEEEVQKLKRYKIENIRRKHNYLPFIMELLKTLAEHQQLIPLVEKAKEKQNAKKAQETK
Method in brief: as §1

USP10 = USP10 (UniProt Q14694)
USP10, sequence (Q14694 whole entry): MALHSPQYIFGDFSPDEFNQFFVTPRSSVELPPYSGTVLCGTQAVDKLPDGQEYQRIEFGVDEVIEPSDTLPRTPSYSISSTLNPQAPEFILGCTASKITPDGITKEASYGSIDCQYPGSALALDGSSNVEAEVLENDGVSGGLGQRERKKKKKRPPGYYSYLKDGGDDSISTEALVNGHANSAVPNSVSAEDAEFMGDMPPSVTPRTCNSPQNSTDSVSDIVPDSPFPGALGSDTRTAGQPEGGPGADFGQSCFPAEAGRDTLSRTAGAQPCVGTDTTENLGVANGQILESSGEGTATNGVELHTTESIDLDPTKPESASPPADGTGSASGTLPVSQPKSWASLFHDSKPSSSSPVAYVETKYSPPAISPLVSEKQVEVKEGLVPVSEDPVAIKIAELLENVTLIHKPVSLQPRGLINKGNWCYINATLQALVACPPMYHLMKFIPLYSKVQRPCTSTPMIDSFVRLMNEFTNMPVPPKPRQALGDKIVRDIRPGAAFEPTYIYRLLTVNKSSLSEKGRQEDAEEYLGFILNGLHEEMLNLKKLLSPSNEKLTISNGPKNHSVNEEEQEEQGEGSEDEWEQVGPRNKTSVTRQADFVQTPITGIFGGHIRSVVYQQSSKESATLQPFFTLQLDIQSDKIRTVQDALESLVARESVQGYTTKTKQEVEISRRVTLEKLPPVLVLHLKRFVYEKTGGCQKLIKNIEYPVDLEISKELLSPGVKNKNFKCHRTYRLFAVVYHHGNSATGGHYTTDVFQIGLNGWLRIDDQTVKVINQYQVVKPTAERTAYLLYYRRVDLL
Method in brief: as §1

USP15 = molecular target: T6, USP15 (UniProt Q9Y4E8)
T6 sequence (whole entry): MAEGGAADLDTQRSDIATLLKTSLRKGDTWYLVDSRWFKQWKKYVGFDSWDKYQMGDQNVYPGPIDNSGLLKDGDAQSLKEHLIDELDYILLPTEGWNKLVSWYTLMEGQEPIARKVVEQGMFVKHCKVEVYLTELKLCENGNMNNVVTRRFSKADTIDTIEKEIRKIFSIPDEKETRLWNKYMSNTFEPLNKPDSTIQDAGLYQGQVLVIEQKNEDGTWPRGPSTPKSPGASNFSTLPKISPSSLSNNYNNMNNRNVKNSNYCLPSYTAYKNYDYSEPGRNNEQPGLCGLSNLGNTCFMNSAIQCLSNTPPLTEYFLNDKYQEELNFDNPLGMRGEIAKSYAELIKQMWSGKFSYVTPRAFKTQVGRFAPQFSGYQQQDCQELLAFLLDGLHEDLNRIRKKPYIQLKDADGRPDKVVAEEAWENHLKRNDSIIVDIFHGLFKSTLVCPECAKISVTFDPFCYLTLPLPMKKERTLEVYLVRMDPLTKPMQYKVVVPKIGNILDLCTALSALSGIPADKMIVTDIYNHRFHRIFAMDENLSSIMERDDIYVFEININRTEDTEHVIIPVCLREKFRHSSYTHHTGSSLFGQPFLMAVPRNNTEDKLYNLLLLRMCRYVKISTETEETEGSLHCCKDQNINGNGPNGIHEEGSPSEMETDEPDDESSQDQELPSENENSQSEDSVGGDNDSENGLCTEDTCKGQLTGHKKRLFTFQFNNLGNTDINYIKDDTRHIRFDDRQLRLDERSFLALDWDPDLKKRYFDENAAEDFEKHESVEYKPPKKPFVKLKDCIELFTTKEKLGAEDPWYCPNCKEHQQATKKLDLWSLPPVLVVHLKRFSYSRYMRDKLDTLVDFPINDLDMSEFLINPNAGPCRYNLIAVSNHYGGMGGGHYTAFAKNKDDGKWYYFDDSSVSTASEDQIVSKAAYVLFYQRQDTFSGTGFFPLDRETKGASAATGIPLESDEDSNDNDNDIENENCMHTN
Method in brief: as §1

USP16 = USP16 (UniProt Q9Y5T5)
USP16, sequence (Q9Y5T5 whole entry, looked up): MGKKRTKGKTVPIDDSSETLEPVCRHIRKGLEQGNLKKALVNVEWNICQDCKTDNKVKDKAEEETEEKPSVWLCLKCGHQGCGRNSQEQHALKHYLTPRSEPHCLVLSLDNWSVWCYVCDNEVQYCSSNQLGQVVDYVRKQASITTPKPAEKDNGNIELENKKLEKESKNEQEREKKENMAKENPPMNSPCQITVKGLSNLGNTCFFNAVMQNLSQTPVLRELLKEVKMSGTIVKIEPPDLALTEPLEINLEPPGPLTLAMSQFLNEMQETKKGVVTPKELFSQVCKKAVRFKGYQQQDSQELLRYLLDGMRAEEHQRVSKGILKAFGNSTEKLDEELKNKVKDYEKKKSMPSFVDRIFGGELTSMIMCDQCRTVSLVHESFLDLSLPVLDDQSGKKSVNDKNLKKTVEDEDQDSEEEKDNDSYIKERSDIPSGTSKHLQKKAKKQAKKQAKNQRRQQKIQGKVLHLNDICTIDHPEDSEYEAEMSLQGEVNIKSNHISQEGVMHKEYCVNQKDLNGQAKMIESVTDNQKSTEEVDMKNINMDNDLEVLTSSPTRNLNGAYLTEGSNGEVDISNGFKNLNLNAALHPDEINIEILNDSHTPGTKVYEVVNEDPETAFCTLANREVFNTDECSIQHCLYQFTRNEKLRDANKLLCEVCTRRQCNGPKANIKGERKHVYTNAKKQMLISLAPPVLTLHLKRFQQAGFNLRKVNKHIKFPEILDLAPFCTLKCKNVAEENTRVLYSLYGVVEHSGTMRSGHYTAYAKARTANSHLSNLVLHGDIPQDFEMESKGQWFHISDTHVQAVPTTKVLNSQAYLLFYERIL
Method in brief: as §1

Measured: log2 ratio of Biotin-Ahx-Ub-VS probe labelling

COc1ccc(-c2csc(NC(=O)CCl)n2)cc1
active: UCHL1 -1.27 | UCHL5 -3.29
inactive: OTUD6B -0.417 | OTUD7B -0.639 | PRPF8 0.0611 | PSMD7 -0.221 | UCHL3 -0.274 | USP10 -0.17 | USP15 -0.394 | USP16 -0.287
